Compounds with a hit are over-represented: about 7% of the library has one in this group of screens.
PI5P4K alpha inh: PI5P4K alpha (human) kinase inhibition; max response, %; 330,000 tested, 1.2% active; AID 652105; PI5P4Kalpha enzyme, ADP-Glo luminescence, 60 min; hits give low values; active means max response of -50% or lower; inconclusive means between -30% and -50%; inactive means -30% or higher; further: value at the top dose of about 77 µM; on the % scale 0 is the no-effect control and ±100 the full control effect
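Luminescence from ADP-Glo served as readout of PI5P4Kalpha activity in a qHTS format. Reaction: enzyme, substrate, compound, ATP at 5 microM final, 60 min at RT.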
GCN5L2 inh: blocks human GCN5L2 histone acetyltransferase. Q92830. GCN5L2 HAT assay, ThioGlo1 CoA-SH fluorescence. Potency, µM (titrated, usually from 58.9 µM), inactives show at the highest dose activity change, negative = inhibition, actives largely listed as inhibitors. 390,000 tested, 0.21% active; further: potency means the concentration at half of the fitted maximal effect; on the % scale 0 is the no-effect control and ±100 the full control effect
Target sequence (Q92830 whole entry, looked up): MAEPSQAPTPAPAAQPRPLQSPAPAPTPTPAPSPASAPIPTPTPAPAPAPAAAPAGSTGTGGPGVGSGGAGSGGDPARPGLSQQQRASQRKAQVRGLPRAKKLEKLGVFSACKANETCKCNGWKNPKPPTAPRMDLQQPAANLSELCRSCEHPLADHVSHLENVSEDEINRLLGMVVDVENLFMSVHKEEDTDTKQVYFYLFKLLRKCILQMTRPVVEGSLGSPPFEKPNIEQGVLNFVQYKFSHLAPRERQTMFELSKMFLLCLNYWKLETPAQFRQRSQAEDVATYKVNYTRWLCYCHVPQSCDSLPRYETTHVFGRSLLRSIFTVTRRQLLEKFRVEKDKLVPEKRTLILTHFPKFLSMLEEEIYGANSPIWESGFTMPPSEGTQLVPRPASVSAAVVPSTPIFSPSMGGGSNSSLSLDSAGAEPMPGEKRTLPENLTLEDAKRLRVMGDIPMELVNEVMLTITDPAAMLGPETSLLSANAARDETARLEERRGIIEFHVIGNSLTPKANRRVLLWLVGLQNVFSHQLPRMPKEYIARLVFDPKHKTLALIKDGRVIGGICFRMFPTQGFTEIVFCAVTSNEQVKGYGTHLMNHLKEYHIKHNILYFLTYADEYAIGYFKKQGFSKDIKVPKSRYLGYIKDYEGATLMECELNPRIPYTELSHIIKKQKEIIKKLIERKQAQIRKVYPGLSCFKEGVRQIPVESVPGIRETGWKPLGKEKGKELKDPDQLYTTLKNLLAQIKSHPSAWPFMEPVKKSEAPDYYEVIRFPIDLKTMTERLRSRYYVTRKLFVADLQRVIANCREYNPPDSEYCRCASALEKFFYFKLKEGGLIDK
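Preincubate 20nM GCN5L2 with compound 15 min, RT → add 50uM ThioGlo1 + 75uM H3(1-25) + 70uM acetyl-CoA → read fluorescence 0 and 20 min. Primary qHTS; fluorescent artifacts likely.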
JMJD2A Tudor inh: blocks the human JMJD2A Tudor domain | 390,000 tested, 4.4% active | Potency, µM (top dose mostly 114 µM), for inactives: at the highest dose activity change, negative = inhibition, usual class: inhibitors | O75164 | AlphaScreen JMJD2A-Tudor / H3K4me3 peptide binding | AID 504339; further: potency means the concentration at half of the fitted maximal effect; on the % scale 0 is the no-effect control and ±100 the full control effect; nearly all actives have a fitted effect of over 50% in size
BAZ2B inh: blocks human BAZ2B | 360,000 tested, 4.4% active | AID 504333 | AlphaScreen BAZ2B-H3K14Ac peptide displacement | Potency, µM (doses to about 114 µM), for inactives: at the highest dose activity change, negative = inhibition, usual class: inhibitors | Q9UIF8; further: potency means the concentration at half of the fitted maximal effect; on the % scale 0 is the no-effect control and ±100 the full control effect; nearly all actives have a fitted effect of over 60% in size
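BAZ2B 50 nM plus b-H3(5-23)K14Ac 50 nM, PBS pH 7.4/0.01% Tween-20, 30 min RT; compound added (max 110 uM), 30 min RT; streptavidin donor/Ni-chelate acceptor beads 10 ug/mL final, 20 min dark; AlphaScreen read.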
PLK1 PBD block: PLK1 (human) polo-box domain binding inhibition | P53350 | Plk1 PBD binding of FITC phosphopeptide, fluorescence polarization | Potency, µM, without a hit: max response, negative = inhibition, most hits filed as inhibitors | 360,000 tested, 2.8% active | AID 720504; further: potency means the concentration at half of the fitted maximal effect; series mostly up to about 57 µM; on the % scale 0 is the no-effect control and ±100 the full control effect; nearly all actives have a fitted effect of over 65% in size
HP1b chromo inh: inhibitors of HP1-beta chromodomain binding to methylated histone tails | P83916 | AlphaScreen HP1-beta / biotin-H3K9me3 peptide binding | Potency, µM (titrated, usually from 114 µM), for the others: at the highest dose activity change, negative = inhibition, most hits filed as inhibitors | 390,000 tested, 0.56% active; further: potency means the concentration at half of the fitted maximal effect; nearly all actives have a fitted effect of over 70% in size
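AlphaScreen: HP1-beta (50 nM) preformed 30 min with biotin-H3(1-18)K9me3 peptide (50 nM) in PBS pH 7.4, 0.01% Tween-20. Compound added for 30 min at RT, then streptavidin donor/nickel chelate acceptor beads (10 ug/mL) for 30 min.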
* hit, by the source's call; ? = inconclusive; / = no result shown; ! = repeats disagree; [ ] = another dose, or the depositor's remark. Unless noted, the call rests on the fitted dose curve; in most records, active means well fitted curve in the direction sought with a large enough effect; inconclusive means small, poorly fitted or top-dose-only effect, or another doubt; inactive means no such curve, though single readings can be large; an effect the other way counts as inactive or inconclusive.

SMILES | PI5P4K alpha inh | GCN5L2 inh | JMJD2A Tudor inh | BAZ2B inh | PLK1 PBD block | HP1b chromo inh
COc1ccccc1NC(=S)NCc1ccc2c(c1)cc(C)n2C | 0 | -1% | 50µM* | 25µM* | -6% | ?
CCN(CC)C(=O)c1sc2c(c1C)c(=O)n(-c1ccc(C)c(C)c1)c(=O)n2CC(=O)Nc1ccc(OC)cc1OC | / | -13% | -22% | -8% | / | -8%
COc1cccc(CN(C)C(=O)c2ccc(S(=O)(=O)Nc3ccccc3C)cc2)c1OC | -6 | / | / | / | 1% | /
N#Cc1c(NC(=S)NC(=O)c2ccccc2)sc2c1CCC2 | -30 | -7% | 45µM* | -31% | ? | -3%
COc1ccc(-c2nc3c4ccccc4ccn3c2CN2CCOCC2)cc1OC | 1 | -5% | -30% | ? | -7% | 4%
CCc1ccccc1NC(=O)CCS(=O)(=O)c1ccc(C)cc1 | 0 | -4% | -4% | 12% | -5% | 27%
CCCCN(C(=O)c1ccc(NC(=O)C(C)C)cc1)c1ccccc1 | 1 | -11% | 6% | -17% | -7% | 33%
O=C(Nc1cc(Cl)cc(Cl)c1)c1cc(S(=O)(=O)N2CCc3ccccc3C2)ccc1F | / | 2% | -13% | 0% | / | 35%
COc1ccc(CNC(=O)CSc2ncc3c(n2)-c2ccc(Cl)cc2N(Cc2ccc(F)cc2)S3(=O)=O)cc1OC | / | -8% | -4% | 17% | / | 35%
CCOC(=O)C(=NCCCN(C)C)NNc1cc(C(F)(F)F)ccc1Cl | 8 | -4% | 45µM* | -34% | -14% | ?
COc1cc(NC(=O)CCn2c(=S)[nH]c3ccccc3c2=O)cc(OC)c1OC | 0 | / | / | / | 7% | /
CN(C)c1ccc(NC(=O)CSc2nc3ccccc3c(=O)n2C2CCCCC2)cc1 | / | -12% | 7.9µM* | 10µM* | 4% | ?
CCC(=O)Nc1ccc(Cl)c(NC(=O)c2cccc(OC)c2)c1 | 4 | 14% | -11% | -5% | -11% | 31%
OC(COC1CCCCC1)CN1CCCCC1 (centres undefined) | 3 | 0% | 79µM* | 56µM* | -2% | -20%
COc1cccc(OC)c1OCCCCN1CCCCC1 | -5 | -1% | 40µM* | 50µM* | 5% | -38%
COc1cccc(CNC(=O)CCNS(=O)(=O)c2ccc3c(c2)CC(C)N3C(C)=O)c1 (centres undefined) | -7 | -9% | ? | -9% | 27µM* | 25%
CCCCCCSc1cc(-c2nc3cc(C)ccn3c2NCCCC)ccc1OC | 2 | -12% | ? | -36% | -3% | 26%
CCCN(C(=O)COC(=O)CCC(=O)c1ccccc1)c1c(N)n(Cc2ccccc2)c(=O)[nH]c1=O | -8 | / | / | / | -12% | /
COC(=O)Cc1c(C)c2cc3c(c(C)c2oc1=O)OCN(CCc1ccc(OC)cc1)C3 | / | 32µM* | -6% | -3% | / | 43%
COc1cccc(-n2c(=O)c3sc4ccccc4c3n(Cc3c(F)cccc3Cl)c2=O)c1 | / | 1% | -13% | -8% | / | 27%
CN(C)c1ccc(Nc2nc(N)c([N+](=O)[O-])c(N3CCOCC3)n2)cc1 | -3 | -5% | ? | 35µM* | -1% | ?
O=C(Nc1cccc(C(F)(F)F)c1)N1CC2CCCN2c2ccccc21 (centres undefined) | / | -6% | 50µM* | 28µM* | / | ?
COc1ccc(N2CC(C(=O)N3CCC(c4nc5ccccc5[nH]4)CC3)CC2=O)cc1 (centres undefined) | -10 | 0% | -2% | 1% | -9% | 22%
CC(C)c1ccc(NC2CCCN(C(=O)c3cc(C(C)C)nc(N)n3)C2)cc1 (centres undefined) | 1 | -3% | ? | -24% | 27µM* | -9%
CC(C)CC(=O)NC1CC(=O)N(c2ccc3c(c2)OCCO3)C1 (centres undefined) | / | -2% | 100µM* | -8% | / | -22%
SMILES | PI5P4K alpha inh | GCN5L2 inh | JMJD2A Tudor inh | BAZ2B inh | PLK1 PBD block | HP1b chromo inh
COc1ccc(NC(=O)c2cc(C3CCCCN3C(=O)c3ccccc3)on2)c(C)c1 (centres undefined) | 0 | / | / | / | -1% | /
Cc1cc(C)n2c(Nc3ccc(Cl)cc3)c(-c3ccsc3)nc2n1 | / | 2% | -18% | -24% | / | 18%
CCc1ccc(Nc2n[n+](-c3ccccc3)c(-c3ccc(C(=O)O)cc3)s2)cc1 | -14 | 1% | 79µM* | 35µM* | -15% | -9%
CC1CCC(NC(=O)CCS(=O)(=O)c2ccc3c(c2)CC(C)N3C(=O)C2CC2)CC1 (centres undefined) | 4 | -5% | ? | -17%[57.1 µM] | 30µM* | -9%
CC(=O)CCc1ccc(OCCCCN2CCC(Cc3ccccc3)CC2)cc1 | 0 | -1% | 3.5µM* | 50µM* | -7% | ?
CN1C(=O)c2oc3ccccc3c(=O)c2C1c1ccncc1 (centres undefined) | 0 | 0% | 56µM* | -23% | 27µM* | 10%
C/C(=N\NC(=S)NCC(C)(C)C)c1cc(F)cc(F)c1O | 6 | -6% | -25% | 7.1µM* | -8% | 9%
Nc1nc(N)c2cc(Sc3ccc(Cl)cc3)ccc2n1 | -15 | / | / | / | -5% | /
Cc1ccc(-c2c(C)sc3ncn(CC(=O)N4CCOCC4)c(=O)c23)cc1C | 1 | -7% | -11% | -17% | 2% | 37%
O=C(COC(=O)c1cccc(S(=O)(=O)N2CCCC2)c1)Nc1ccccc1C(F)(F)F | 0 | -14% | -8% | -7% | -2% | 22%
CCOc1cc(Br)cc(C(c2c(C(=O)O)[nH]c3ccccc23)c2c(C(=O)O)[nH]c3ccccc23)c1O | -10 | ? | -24% | -33% | 15µM* | 26%
Cn1c(=O)c2c(=O)cc(NNC(=O)CC#N)[nH]c2n(C)c1=O | -24 | -2% | -26% | -39% | 30µM* | 0%
Cc1ccc(N2CC(C(=O)Nc3ccccc3C(=O)NC3CCCCC3)CC2=O)cc1 (centres undefined) | / | 0% | -10% | 2% | -2% | 30%
COC(=O)[C@H](Cc1ccccc1)NC(=O)NCCC1=CCCCC1 | / | -1%[0.501 µM] | -5% | 10% | -1% | 5%
Cc1ccc[n+](-c2nc([O-])sc2/C=N/Nc2ccc([N+](=O)[O-])cc2)c1 | -13 | -3% | -18% | 40µM* | -22% | 4%
c1ccc2c(c1)CCN(C1CCCCC1)C2 | 1 | -4% | 25µM* | 79µM* | -11% | ?
COC(=O)C1CCN(C2CN(C3CCCCC3)S(=O)(=O)C2)CC1 (centres undefined) | -1 | / | / | / | -14% | /
O=c1onc(-c2ccccc2)n1-c1cc(Cl)cc(Cl)c1 | 1 | / | 10% | / | -5% | 30%
COC(=O)[C@@H](N)CS | ? | ? | ? | -31% | 24µM* | -25%
Cc1ccc2c(c1)c1c3n2CCN(C(=O)C2CC2)C3CCC1 (centres undefined) | 1 | -7% | -34% | ? | -3% | -1%
CC(=O)NS(=O)(=O)c1ccc(Nc2ccc([N+](=O)[O-])c3nonc23)cc1 | ? | -13% | -2% | 50µM* | 7% | -5%
O=c1[nH]c(C(Cl)Cl)nc2sc3c(c12)CCN(Cc1ccccc1)C3 | -23 | -18% | 79µM* | ? | ? | 27%
COc1ccc(S(=O)(=O)NCc2ccccn2)cc1OC | 1 | -4% | -16% | ? | -5% | 13%
O=[N+]([O-])c1ccc(Cl)c2cccnc12 | 4 | 17% | -16% | -3% | -23% | 14%
CCOC(=O)C1CCN(C(=O)Cn2nc(CC)n3c(cc4sccc43)c2=O)CC1 | / | -6% | 0% | 3% | / | 32%

From PubChem BioAssay
